Among the data in PubChem BioAssay (EPA / NIEHS) are outcome and AC50 values, retold here.

Where “and” joins values, the source holds several entries; their conditions need not be identical. Equal values may be shown once. Some compounds were tested as several samples or in several runs, with calls that do not always agree. Calls of active or inactive are those of the source. The calls were made as follows: active = hit-call score of the fitted dose curve at least 0.9, where 1 is the maximum; inactive = score below 0.9.

Assay [1] can be described thus: ATG_M_32_CIS: Attagene CIS-FACTORIAL HepG2 Assay for M32 Transcription Factor (Internal Marker) (AID 2282949).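 Also: background control marker of the multiplexed CIS panel rather than a real target.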 As to conditions: HepG2 Attagene cis-factorial M32 reporter, mRNA; actives raise or lower the signal. In short, it runs like this:
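HepG2 transfectants (cis-regulated reporter transcription units) dosed 24 h. Reporter mRNA by RT-PCR plus CE, analysed as gain or loss relative to DMSO.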

Assay [2] is described as follows: ATG_M_06_CIS: Attagene CIS-FACTORIAL HepG2 Assay for M06 Transcription Factor (Internal Marker) (AID 2282950). As to conditions: HepG2 Attagene CIS-FACTORIAL M06 internal marker reporter; actives raise or lower the signal. In short, it runs like this:
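Steps: transfect HepG2 with multiplexed cis-element reporter constructs; dose chemical 24 h; extract RNA with DNase treatment; reverse-transcribe, PCR-amplify, 6-FAM label, HpaI digest; separate fragments by capillary electrophoresis. Activity fitted both directions versus DMSO.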

The target of assay [3] is Hypoxia-inducible factor 1-alpha (Homo sapiens) (UniProt Q16665). Put plainly: ATG_HIF1a_CIS: Attagene CIS-FACTORIAL HepG2 Assay for human Hypoxia Inducible Factor 1 (HIF1A) (AID 2282951). To be noted: HepG2 Attagene cis-factorial HIF1a reporter transcription; actives raise or lower the signal. In short, it runs like this: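 Activity is fitted in both directions relative to DMSO. Reporter transcripts are read by RT-PCR, fluorescent primer extension and capillary electrophoresis after 24 h chemical treatment. The cells are HepG2 carrying transiently transfected cis-element-driven reporter units responding to endogenous factors.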

The target of assay [4] is Hepatocyte nuclear factor 6 (Homo sapiens) (UniProt Q9UBC0). Put plainly: ATG_HNF6_CIS: Attagene CIS-FACTORIAL HepG2 Assay for human Hepatocyte Nuclear Factor 6 (HNF6) (AID 2282952). As to conditions: HepG2 Attagene cis-factorial HNF6 reporter transcription; actives raise or lower the signal. In outline:
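First, HepG2 cells were transfected with the multiplexed cis reporter library and dosed with chemical for 24 h. Next, RNA was reverse-transcribed, PCR-amplified and fluorescently labelled. Finally, HpaI-digested fragments were read by capillary electrophoresis.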

Assay [5] in a line: ATG_MRE_CIS: Attagene CIS-FACTORIAL HepG2 Assay for human Metal Responsive Element (MRE) (AID 2282954). As to conditions: HepG2 MRE cis-reporter transcription, Attagene multiplex; actives raise or lower the signal. In short, it runs like this:
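Measured here is mRNA induction from an MRE cis-element reporter in HepG2 after 24 h, quantified by fluorescence of labelled RT-PCR products on capillary electrophoresis; gain- and loss-of-signal fits use DMSO as baseline.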

The nature of assay [6]: ATG_PBREM_CIS: Attagene CIS-FACTORIAL HepG2 Assay for human Phenobarbital-responsive Enhancer Module (PBREM) (AID 2282955). To be noted: HepG2 PBREM cis-reporter, Attagene multiplexed transcription; actives raise or lower the signal. In outline: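 Endogenous transcription factor activity was read from reporter transcripts in transiently transfected human HepG2 liver cells after 24 h dosing. RT-PCR products were fluorescently labelled, HpaI-cut and sized by capillary electrophoresis; activity fitted bidirectionally against DMSO baseline.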

Assay [7] addresses Paired box protein Pax-6 (Homo sapiens) (UniProt P26367). Put plainly: ATG_Pax6_CIS: Attagene CIS-FACTORIAL HepG2 Assay for human Paired Box 6 (PAX6) (AID 2282956). To be noted: HepG2 CIS-FACTORIAL PAX6 reporter transcription, RNA readout; actives raise or lower the signal. In short, it runs like this: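 DMSO-referenced bidirectional fits of reporter mRNA fluorescence; HepG2 with transient cis-promoter MRTUs, 24 h post-dose, RT-PCR plus capillary electrophoresis detection.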

Assay [8] can be described thus: ATG_PXRE_CIS: Attagene CIS-FACTORIAL HepG2 Assay for human Pregnane X Receptor Element (PXRE) (AID 2282957). As to conditions: HepG2 Attagene CIS-FACTORIAL PXRE reporter, mRNA; actives raise or lower the signal. In outline:
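After a 24 h chemical incubation, total RNA from transfected HepG2 cells was reverse-transcribed and reporter cDNA amplified, FAM-labeled, HpaI-digested and sized by capillary electrophoresis. DMSO served as baseline for bidirectional curve fitting.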

Assay [9] in a line: ATG_PPRE_CIS: Attagene CIS-FACTORIAL HepG2 Assay for human Peroxisome Proliferator-activated Response Element (PPRE) (AID 2282958). As to conditions: HepG2 PPRE cis-element reporter, Attagene transcription factor profiling; actives raise or lower the signal. In short, it runs like this:
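Endogenous PPRE-driven transcription is measured in HepG2 cells carrying transfected multi-reporter constructs. Reporter transcripts are quantified by RT-PCR, HpaI digestion and capillary electrophoresis 24 h after dosing. DMSO baseline, bidirectional fit.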

The nature of assay [10]: ATG_RORE_CIS: Attagene CIS-FACTORIAL HepG2 Assay for human RAR-related Orphan Receptor Element (RORE) (AID 2282959). To be noted: HepG2 Attagene cis-factorial RORE reporter, mRNA; actives raise or lower the signal. In short, it runs like this: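 RORE reporter transcripts reflecting endogenous factor activity were read after 24 h compound exposure of transfected HepG2 cells, using reverse transcription, PCR, fluorescent labelling and capillary electrophoresis sizing. Gain or loss fitted against DMSO.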

Assay [11] is described as follows: ATG_Sox_CIS: Attagene CIS-FACTORIAL HepG2 Assay for human SRY-box transcription factor (SOX) (AID 2282960). To be noted: HepG2 Attagene cis-factorial SOX reporter, mRNA; actives raise or lower the signal. In outline: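 Reporter transcripts, measured by RT-PCR and capillary electrophoresis of labelled fragments, report endogenous SOX transcription factor activity. Transiently transfected human HepG2 cells receive chemical for 24 h; changes in either direction are fitted relative to DMSO.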

Assay [12] addresses Transcription factor Sp1 (Homo sapiens) (UniProt P08047). Put plainly: ATG_Sp1_CIS: Attagene CIS-FACTORIAL HepG2 Assay for human Specificity Protein 1 (Sp1) (AID 2282961). To be noted: HepG2 Sp1 cis-reporter transcription, actives raise or lower the signal. In outline:
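Read-out is reporter transcript level, measured by RT-PCR and fluorescent capillary electrophoresis after 24 h chemical treatment. System: transiently transfected HepG2 cells reporting endogenous transcription factor activity; gain or loss fitted against DMSO baseline.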

The nature of assay [13]: ATG_SREBP_CIS: Attagene CIS-FACTORIAL HepG2 Assay for human Sterol Regulatory Element Binding (SREBP) (AID 2282962). As to conditions: HepG2 Attagene cis-factorial SREBP reporter, mRNA; actives raise or lower the signal. In short, it runs like this: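 In this cis-format assay, HepG2 liver cells express reporters controlled by promoter elements responsive to native transcription factors. Exposure lasts 24 h; reporter mRNA fluorescence from capillary electrophoresis gives the signal, fitted bidirectionally against DMSO.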

The target in assay [14] is Signal transducer and activator of transcription 3 (Homo sapiens) (UniProt P40763). As to the kind of experiment: ATG_STAT3_CIS: Attagene CIS-FACTORIAL HepG2 Assay for human Signal Transducer and Activator of Transcription 3 (STAT3) (AID 2282963). As to conditions: HepG2, Attagene cis-factorial STAT3 reporter transcription; actives raise or lower the signal. In short, it runs like this:
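Fluorescence intensity of 6-FAM-labelled reporter fragments, separated by capillary electrophoresis after RT-PCR, gave the signal. Cells were HepG2 transfected with cis-element reporter units and treated 24 h; fitting was bidirectional relative to DMSO.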

A short description of assay [15]: ATG_TA_CIS: Attagene CIS-FACTORIAL HepG2 Assay for human TA Basal Promoter (AID 2282964). To be noted: HepG2 Attagene CIS-factorial TA basal promoter reporter; actives raise or lower the signal. In outline: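 Steps: transfect HepG2 with MRTUs; dose 24 h; isolate RNA, DNase-treat, reverse-transcribe; PCR and FAM-label reporter cDNA; digest with HpaI 2h at 37 C; run capillary electrophoresis. Activity fitted both directions against DMSO.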

Assay [16] can be described thus: ATG_TCF_b_cat_CIS: Attagene CIS-FACTORIAL HepG2 Assay for human T-Cell-Factor with beta-catenin (TCF/b-cat) (AID 2282965). To be noted: HepG2 TCF/beta-catenin cis-reporter transcription, actives raise or lower the signal. In short, it runs like this: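 Cells of the HepG2 line carry transiently transfected reporter units whose promoters respond to endogenous factors. Twenty-four hours post-dosing, reporter mRNA induction is measured by fluorescent RT-PCR and capillary electrophoresis, with DMSO as baseline.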

Assay [17] can be described thus: ATG_TAL_CIS: Attagene CIS-FACTORIAL HepG2 Assay for human TAL Basal Promoter (AID 2282966).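 Also: background control endpoint measuring basal TAL promoter reporter mRNA not a specific factor.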 To be noted: HepG2 Attagene cis-factorial TAL promoter reporter; actives raise or lower the signal. In outline:
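Basal-promoter background-control endpoint from a multiplexed HepG2 reporter panel. Cells were exposed 24 h, then reporter mRNA was read by RT-PCR/CE fluorescence and fitted in both directions relative to DMSO.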

A short description of assay [18]: ATG_TGFb_CIS: Attagene CIS-FACTORIAL HepG2 Assay for human Transforming Growth Factor (TGF) (AID 2282967). To be noted: HepG2 Attagene CIS TGFb reporter, mRNA transcription; actives raise or lower the signal. In outline:
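Cells were dosed for 24 hours, after which total RNA was reverse-transcribed and reporter sequences amplified, labeled and sized by capillary electrophoresis. Activity was fitted in both directions against DMSO.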

Assay [19] in a line: ATG_VDRE_CIS: Attagene CIS-FACTORIAL HepG2 Assay for human Vitamin D Receptor Element (VDRE) (AID 2282968). As to conditions: HepG2 VDRE cis-reporter transcription, actives raise or lower the signal. In short, it runs like this: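 Compounds were applied for 24 h to HepG2 cells transfected with promoter-regulated reporter units. Total RNA was reverse-transcribed, and reporter amplicons were fluorescently labelled and sized by capillary electrophoresis.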

The target in assay [20] is Heat shock factor protein 1 (Homo sapiens) (UniProt Q00613). Put plainly: ATG_HSE_CIS: Attagene CIS-FACTORIAL HepG2 Assay for human Heat Shock Transcription Factor 1 (HSE) (AID 2282953). To be noted: HepG2 HSE cis-reporter, Attagene RNA transcription; actives raise or lower the signal. In outline:
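Cells were transfected with cis-element-driven reporter constructs, dosed for 24 h, then total RNA was reverse-transcribed and reporter cDNA amplified, FAM-labelled and digested with HpaI. Fragments were resolved by capillary electrophoresis; gain or loss was fitted against DMSO.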

Chain of Hypoxia-inducible factor 1-alpha (Homo sapiens) (Q16665 whole entry, looked up): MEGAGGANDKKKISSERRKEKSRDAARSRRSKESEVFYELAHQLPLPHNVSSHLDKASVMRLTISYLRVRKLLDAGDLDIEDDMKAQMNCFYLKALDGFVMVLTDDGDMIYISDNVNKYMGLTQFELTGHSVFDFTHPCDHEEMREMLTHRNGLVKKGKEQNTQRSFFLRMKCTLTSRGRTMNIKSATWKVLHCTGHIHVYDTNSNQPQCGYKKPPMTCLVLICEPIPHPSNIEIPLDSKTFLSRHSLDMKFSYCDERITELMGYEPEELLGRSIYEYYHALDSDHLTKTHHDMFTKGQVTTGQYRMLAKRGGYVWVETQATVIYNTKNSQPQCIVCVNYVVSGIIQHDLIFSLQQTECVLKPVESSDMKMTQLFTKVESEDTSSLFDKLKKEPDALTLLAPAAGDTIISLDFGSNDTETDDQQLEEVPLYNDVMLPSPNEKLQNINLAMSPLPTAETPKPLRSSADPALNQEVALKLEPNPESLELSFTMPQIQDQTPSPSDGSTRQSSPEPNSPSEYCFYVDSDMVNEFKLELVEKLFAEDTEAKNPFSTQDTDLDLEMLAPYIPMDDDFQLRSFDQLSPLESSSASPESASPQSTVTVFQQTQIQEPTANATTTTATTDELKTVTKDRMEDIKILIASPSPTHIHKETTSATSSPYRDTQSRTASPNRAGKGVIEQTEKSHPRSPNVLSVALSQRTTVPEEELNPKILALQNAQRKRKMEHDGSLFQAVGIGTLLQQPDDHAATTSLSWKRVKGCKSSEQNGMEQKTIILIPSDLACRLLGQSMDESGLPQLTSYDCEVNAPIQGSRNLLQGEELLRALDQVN
Chain of Transcription factor Sp1 (Homo sapiens) (P08047 whole entry, looked up): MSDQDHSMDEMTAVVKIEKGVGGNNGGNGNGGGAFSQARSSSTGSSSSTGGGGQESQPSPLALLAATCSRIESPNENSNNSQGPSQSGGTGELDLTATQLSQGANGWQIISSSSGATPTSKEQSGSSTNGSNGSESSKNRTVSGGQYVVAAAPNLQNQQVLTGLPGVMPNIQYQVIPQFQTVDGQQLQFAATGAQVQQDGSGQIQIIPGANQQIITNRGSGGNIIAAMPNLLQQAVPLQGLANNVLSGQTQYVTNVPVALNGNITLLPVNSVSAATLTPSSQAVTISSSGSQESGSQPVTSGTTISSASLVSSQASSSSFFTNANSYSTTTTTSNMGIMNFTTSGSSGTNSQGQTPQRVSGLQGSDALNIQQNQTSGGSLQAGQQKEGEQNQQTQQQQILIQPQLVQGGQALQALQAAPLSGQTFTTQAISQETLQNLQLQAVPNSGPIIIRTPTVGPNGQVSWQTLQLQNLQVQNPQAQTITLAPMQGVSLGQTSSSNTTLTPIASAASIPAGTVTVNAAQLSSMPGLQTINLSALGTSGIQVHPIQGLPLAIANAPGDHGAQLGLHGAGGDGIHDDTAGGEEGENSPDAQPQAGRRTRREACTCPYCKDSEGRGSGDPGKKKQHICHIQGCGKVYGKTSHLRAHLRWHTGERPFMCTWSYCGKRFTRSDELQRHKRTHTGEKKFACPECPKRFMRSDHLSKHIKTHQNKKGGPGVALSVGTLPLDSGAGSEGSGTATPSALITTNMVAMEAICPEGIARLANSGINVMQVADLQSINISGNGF
Chain of Paired box protein Pax-6 (Homo sapiens) (P26367 whole entry, looked up): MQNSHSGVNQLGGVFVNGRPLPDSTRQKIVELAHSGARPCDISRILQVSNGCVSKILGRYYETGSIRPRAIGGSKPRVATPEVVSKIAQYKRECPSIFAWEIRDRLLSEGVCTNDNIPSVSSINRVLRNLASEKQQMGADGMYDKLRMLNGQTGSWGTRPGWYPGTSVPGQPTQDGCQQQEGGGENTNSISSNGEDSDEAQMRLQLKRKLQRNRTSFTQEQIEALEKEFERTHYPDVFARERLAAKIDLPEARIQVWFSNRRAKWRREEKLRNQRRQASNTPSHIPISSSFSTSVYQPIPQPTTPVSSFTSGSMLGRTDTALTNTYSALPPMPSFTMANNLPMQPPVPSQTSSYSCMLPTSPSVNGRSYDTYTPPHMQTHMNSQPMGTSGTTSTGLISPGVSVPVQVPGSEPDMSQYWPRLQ
Chain of Signal transducer and activator of transcription 3 (Homo sapiens) (P40763 whole entry, looked up, the tested form may be a part): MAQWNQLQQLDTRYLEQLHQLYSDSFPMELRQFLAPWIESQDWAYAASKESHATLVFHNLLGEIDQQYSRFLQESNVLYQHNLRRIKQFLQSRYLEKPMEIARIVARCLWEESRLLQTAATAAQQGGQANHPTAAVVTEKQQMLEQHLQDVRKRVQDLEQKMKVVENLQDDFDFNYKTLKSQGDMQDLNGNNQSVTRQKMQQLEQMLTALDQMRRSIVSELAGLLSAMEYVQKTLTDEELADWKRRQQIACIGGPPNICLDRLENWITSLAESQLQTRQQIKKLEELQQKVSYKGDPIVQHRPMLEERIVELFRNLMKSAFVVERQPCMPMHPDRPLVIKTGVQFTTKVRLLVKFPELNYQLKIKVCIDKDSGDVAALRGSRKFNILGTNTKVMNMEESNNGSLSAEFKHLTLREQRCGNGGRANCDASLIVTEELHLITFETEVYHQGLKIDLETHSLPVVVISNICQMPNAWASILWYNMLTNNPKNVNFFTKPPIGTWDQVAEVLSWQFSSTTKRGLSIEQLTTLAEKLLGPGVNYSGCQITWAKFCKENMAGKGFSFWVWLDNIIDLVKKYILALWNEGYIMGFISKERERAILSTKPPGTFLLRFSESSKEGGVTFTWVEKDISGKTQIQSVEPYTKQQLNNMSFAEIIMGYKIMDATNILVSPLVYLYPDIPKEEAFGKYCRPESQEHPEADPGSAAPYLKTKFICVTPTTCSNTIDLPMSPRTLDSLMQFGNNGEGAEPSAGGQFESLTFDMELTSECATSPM
Chain of Hepatocyte nuclear factor 6 (Homo sapiens) (Q9UBC0 whole entry, looked up, the tested form may be a part): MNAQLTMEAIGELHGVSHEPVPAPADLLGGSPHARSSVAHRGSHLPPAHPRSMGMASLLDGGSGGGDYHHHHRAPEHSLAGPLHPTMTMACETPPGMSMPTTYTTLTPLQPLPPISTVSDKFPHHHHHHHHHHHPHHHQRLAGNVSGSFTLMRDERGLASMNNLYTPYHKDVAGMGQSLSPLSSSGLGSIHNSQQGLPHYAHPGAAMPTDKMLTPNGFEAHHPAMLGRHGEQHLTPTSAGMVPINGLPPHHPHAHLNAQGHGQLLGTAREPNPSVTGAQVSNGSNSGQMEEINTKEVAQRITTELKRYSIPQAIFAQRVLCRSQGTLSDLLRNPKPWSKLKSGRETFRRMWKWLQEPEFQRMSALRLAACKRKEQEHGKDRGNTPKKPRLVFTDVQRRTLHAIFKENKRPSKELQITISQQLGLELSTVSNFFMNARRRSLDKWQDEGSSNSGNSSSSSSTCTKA
Chain of Heat shock factor protein 1 (Homo sapiens) (Q00613 whole entry, looked up, the tested form may be a part): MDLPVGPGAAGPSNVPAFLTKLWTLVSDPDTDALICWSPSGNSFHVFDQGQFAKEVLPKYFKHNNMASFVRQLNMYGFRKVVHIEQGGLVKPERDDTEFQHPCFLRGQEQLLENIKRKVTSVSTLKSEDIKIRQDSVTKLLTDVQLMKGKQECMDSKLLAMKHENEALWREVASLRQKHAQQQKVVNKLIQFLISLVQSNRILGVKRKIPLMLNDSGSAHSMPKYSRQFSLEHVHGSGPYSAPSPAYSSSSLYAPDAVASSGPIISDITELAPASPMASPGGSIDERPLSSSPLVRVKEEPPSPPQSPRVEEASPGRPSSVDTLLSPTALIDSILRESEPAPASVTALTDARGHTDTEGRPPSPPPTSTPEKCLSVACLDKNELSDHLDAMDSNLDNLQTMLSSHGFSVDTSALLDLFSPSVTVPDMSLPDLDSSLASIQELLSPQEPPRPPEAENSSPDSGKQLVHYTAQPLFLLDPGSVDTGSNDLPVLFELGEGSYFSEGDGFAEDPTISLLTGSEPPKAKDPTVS

Turning to `CC(C)C=O`, the call in assay [1], in assay [2], in assay [3], in assay [4], in assay [5] and in [6] was inactive. In addition, the compound was called inactive in assay [7], in [9], in assay [10], in [11], in assay [12] and in assay [13]. Moreover, the call in assay [14], in [15], in assay [16], in [17], in assay [18] and in assay [19] was inactive. The concentration at half-maximal activity (AC50) in assay [3] was 157 µM (active); in assay [8], 61.9 µM (active) and 34.9 µM (active).

For `CCCCN(C)C`, the call in assay [1], in assay [2], in assay [3], in [4], in assay [20] and in assay [5] was inactive. Also, the outcome in assay [6], in [7], in [9], in [10], in assay [11] and in [12] was inactive. For the same compound, the compound was called inactive in assay [13], in assay [14], in assay [15], in assay [16], in [17] and in assay [18]. The call in assay [19] was inactive. The AC50 in [8] was 26.9 µM (active).

For the compound `CCOCCOCC`, the compound was called inactive in assay [1], in assay [2], in assay [3], in [4], in [20] and in [5]. Besides, the outcome in assay [6], in [7], in [8], in assay [9], in assay [10] and in assay [11] was inactive. In addition, the result in assay [12], in assay [13], in assay [14], in assay [15], in assay [16] and in assay [17] was inactive. Further, the result in assay [18] and in assay [19] was inactive.
